For some assays here: Potency and affinity values are given separately. Some results are limits rather than exact numbers.

Test [1] deals with T1, Methionyl-tRNA synthetase, putative (Leishmania donovani (strain BPK282A1)) (UniProt E9BF75).
T1 sequence (whole entry): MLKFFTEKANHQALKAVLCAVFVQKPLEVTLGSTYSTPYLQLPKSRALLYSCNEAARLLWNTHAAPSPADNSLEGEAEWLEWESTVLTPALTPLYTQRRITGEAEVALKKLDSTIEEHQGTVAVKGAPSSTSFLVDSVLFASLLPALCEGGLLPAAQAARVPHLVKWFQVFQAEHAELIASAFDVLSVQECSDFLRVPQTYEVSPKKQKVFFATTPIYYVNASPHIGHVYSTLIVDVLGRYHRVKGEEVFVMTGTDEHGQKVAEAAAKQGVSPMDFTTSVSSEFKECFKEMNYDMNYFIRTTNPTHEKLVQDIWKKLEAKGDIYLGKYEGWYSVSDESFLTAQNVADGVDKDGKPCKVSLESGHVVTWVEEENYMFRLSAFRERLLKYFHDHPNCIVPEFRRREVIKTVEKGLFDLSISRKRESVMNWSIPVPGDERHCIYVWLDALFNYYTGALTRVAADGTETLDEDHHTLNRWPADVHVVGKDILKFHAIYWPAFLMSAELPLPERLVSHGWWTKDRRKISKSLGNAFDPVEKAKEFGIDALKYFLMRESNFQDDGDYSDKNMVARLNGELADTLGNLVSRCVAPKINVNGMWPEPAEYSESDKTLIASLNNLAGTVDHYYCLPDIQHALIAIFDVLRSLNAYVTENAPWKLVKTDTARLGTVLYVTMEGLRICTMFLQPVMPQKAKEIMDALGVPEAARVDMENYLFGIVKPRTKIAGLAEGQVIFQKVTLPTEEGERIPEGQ
Kind of test: Leishmania donovani Methionine tRNA synthetase (LdMetRS):v7. Dose response assay. It counts as functional. Also noted: conc 80 nM, time 150 minutes.

Test [2] addresses Protein translocase subunit SecA (Escherichia coli (strain K12)) (UniProt P10408). The experiment in a line: Assay to Identify E. coli SecA ATPase Inhibitors. As to conditions: 30 µM. It counts as functional. Also noted: scale not given: direction of the effect not stated beside the values.
The target in test [3] is T2, Ubiquitin-activating enzyme e1, putative (Leishmania donovani (strain BPK282A1)) (UniProt E9BSI1).
T2 sequence (whole entry): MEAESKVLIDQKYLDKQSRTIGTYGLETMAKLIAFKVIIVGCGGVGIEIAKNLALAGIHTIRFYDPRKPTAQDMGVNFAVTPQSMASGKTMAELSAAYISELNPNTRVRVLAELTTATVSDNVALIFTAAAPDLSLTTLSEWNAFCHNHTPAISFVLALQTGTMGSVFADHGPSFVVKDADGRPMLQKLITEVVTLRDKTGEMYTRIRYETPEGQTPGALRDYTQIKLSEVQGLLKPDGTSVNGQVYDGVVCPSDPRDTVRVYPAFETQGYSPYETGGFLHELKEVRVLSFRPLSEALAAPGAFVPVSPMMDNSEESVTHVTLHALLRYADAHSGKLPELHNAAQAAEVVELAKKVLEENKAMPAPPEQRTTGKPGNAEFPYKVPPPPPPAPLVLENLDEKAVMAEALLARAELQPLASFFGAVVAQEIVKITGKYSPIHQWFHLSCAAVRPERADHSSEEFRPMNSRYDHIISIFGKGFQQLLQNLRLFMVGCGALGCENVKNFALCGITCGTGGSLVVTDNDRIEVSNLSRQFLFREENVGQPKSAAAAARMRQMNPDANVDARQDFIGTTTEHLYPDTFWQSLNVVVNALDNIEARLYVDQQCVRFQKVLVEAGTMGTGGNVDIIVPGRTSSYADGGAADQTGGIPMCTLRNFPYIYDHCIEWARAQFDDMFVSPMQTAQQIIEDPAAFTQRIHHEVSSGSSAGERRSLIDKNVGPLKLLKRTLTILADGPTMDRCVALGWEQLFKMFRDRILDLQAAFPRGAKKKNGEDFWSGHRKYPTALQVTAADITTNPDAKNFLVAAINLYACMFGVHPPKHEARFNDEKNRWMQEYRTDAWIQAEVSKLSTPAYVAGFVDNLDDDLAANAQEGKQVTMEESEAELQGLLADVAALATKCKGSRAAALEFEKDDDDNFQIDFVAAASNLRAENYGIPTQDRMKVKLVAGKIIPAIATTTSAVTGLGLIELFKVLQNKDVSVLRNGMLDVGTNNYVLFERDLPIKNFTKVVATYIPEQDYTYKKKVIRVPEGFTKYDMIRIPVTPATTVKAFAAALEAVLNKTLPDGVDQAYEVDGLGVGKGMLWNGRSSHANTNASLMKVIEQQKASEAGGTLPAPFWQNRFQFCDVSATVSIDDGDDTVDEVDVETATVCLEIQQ
Kind of test: Leishmania donovani Ubiquitin Activating Enzyme (LdE1). Also noted: scale not given: direction of the effect not stated beside the values. The note with it: 30 µM. It counts as functional.

Test [4] has as its target T3, Aspartate--tRNA(Asp/Asn) ligase (Mycobacterium tuberculosis (strain ATCC 25618 / H37Rv)) (UniProt P9WFW3). Note: in the data most compounds retested in dose-response had high values.
T3 sequence (whole entry): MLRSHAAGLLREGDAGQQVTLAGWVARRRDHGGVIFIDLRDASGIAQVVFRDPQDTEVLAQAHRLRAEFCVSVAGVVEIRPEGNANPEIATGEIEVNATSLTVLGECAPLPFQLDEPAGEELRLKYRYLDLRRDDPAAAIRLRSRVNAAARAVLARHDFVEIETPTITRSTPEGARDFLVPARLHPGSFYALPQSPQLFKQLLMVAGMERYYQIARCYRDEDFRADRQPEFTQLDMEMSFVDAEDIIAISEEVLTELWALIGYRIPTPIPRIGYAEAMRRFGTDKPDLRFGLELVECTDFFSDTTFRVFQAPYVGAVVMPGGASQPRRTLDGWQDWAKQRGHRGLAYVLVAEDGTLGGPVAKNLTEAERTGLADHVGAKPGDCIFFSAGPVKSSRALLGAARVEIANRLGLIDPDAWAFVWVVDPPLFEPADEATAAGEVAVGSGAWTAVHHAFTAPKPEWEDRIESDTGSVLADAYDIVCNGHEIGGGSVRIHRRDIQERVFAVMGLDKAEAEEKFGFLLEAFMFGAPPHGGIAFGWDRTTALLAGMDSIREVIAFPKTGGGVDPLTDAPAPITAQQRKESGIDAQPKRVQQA
The experiment in a line: Assay for Asp RNA synthetase-1 from Mycobacterium tuberculosis. As to conditions: 30 µM. Also noted: scale not given: direction of the effect not stated beside the values. The format is functional.

Test [5] has as its target AMP-activated protein kinase, AMPK (Homo sapiens) (UniProt P54646+O43741+P54619+Q9UGJ0+Q9Y478+Q13131+Q9UGI9). Kind of test: AMP-dependent Kinase enzyme assay. An in vitro enzyme assay that detects ADP turnover that is directly proportional to AMPK activity. This uses naive AMPK that is activated during the assay with MK-8722. The note with it: 30 µM. It counts as functional. Also noted: scale not given: direction of the effect not stated beside the values.

Test [6] addresses Sialic acid-binding Ig-like lectin 9 (Homo sapiens) (UniProt Q9Y336). Kind of test: Hs-Siglec9 ALPHAscreen SOP 20170721. Also noted: scale not given: direction of the effect not stated beside the values. As to conditions: 10 µM. (Bead proximity is the source of the signal in Alpha formats.)
Test [7] concerns Trypanosoma cruzi. The experiment in a line: Trypanosoma cruzi phosphomannomutase and mannose-1-phosphate guanylyltransferase assay. It counts as functional. The note with it: 10 µM. Also noted: scale not given: direction of the effect not stated beside the values.
In test [8] the target is T4, Arginase-2, mitochondrial (Homo sapiens) (UniProt P78540).
T4 sequence (whole entry): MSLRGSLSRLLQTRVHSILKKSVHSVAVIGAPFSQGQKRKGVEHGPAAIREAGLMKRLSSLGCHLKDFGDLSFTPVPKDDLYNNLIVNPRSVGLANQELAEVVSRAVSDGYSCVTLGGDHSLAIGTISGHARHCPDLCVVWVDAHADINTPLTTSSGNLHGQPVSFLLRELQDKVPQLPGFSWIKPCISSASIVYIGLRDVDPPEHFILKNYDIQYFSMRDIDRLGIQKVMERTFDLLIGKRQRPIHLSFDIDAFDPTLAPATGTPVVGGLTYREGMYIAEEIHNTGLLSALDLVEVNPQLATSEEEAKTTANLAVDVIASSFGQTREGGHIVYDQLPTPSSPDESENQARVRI
The experiment in a line: in vitro enzyme assay to detect the production of urea directly proportional to the activity of Arginase II. It counts as functional. Also noted: scale not given: in the data most compounds retested in dose-response had high values. The note with it: 33.3 µM.

The target of test [9] is T5, Proteasome subunit beta (Trypanosoma cruzi) (UniProt O96673).
T5 sequence (whole entry): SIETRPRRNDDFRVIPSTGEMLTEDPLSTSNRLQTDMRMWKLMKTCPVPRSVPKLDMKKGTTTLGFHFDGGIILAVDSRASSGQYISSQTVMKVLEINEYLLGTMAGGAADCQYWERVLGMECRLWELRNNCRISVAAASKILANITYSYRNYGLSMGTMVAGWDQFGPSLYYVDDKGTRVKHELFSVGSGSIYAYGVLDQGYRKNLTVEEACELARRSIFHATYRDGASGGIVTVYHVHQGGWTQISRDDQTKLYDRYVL
The experiment in a line: Trypanosoma cruzi proteasome chymotrypsin-like activity (TcProtChymo) assay. It counts as functional. Also noted: scale not given: in the data most compounds retested in dose-response had high values. As to conditions: 9.37 µM.

Test [10] is filed under the species Homo sapiens. The experiment in a line: To identify inhibition of the IFN signalling (Jak-Stat) pathway via expression of an eGFP reporter gene under the control of an IFN-stimulated response element (ISRE) containing MxA promoter. The note with it: 30 µM. The format is functional. Also noted: scale not given: direction of the effect not stated beside the values. A general note: Reporter assays use an easily measured gene product as a stand-in for the process of interest.

The target in test [11] is Shiga toxin 2 (Escherichia coli O157:H7) (UniProt P09385+P09386). Kind of test: E. coli 0.157:H7 Shiga Toxin SOP - stx2 screening assay. It counts as functional. Also noted: scale not given: direction of the effect not stated beside the values. The note with it: 30 µM.
Test [12] has as its target T6, Tyrosyl-tRNA synthetase, putative (Trypanosoma cruzi (strain CL Brener)) (UniProt Q4DSP6).
T6 sequence (whole entry): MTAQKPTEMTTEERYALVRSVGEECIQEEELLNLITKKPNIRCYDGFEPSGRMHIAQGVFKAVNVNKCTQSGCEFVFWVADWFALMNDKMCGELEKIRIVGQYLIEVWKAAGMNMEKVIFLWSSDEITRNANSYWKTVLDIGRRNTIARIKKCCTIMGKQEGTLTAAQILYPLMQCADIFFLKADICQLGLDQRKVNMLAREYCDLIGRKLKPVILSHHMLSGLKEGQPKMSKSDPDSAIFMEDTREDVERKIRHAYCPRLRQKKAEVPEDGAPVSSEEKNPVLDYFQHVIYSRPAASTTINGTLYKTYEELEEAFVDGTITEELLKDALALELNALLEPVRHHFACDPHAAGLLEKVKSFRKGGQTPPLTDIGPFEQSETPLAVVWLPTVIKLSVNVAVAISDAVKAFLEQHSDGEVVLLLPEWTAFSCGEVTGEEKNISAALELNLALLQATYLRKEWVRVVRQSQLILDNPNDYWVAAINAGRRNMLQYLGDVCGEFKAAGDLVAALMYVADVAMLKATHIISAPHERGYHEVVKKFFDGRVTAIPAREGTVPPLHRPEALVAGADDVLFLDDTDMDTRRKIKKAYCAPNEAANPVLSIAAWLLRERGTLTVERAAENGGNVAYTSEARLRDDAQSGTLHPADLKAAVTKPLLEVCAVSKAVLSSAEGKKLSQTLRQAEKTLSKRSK
Kind of test: Trypanosoma cruzi tyrosyl tRNA synthetase (TcYRS) _High Tyrosine SOP. It counts as functional. Also noted: scale not given: in the data most compounds retested in dose-response had high values. As to conditions: 30 µM.

Test [13] has as its target T6, Tyrosyl-tRNA synthetase, putative (Trypanosoma cruzi (strain CL Brener)). Kind of test: Trypanosoma cruzi tyrosyl tRNA synthetase (TcYRS) SOP. The note with it: 30 µM. Also noted: scale not given: direction of the effect not stated beside the values. The format is functional.
Test [14] has as its target Chromo domain-containing protein 1 (Saccharomyces cerevisiae (strain ATCC 204508 / S288c) (Baker's yeast)) (UniProt P32657). The experiment in a line: ScCHD-1 Enzyme Inhibition Assay. It counts as functional. Also noted: scale not given: in the data most compounds retested in dose-response had high values. As to conditions: 30 µM.

Chain of Sialic acid-binding Ig-like lectin 9 (Homo sapiens) (Q9Y336 whole entry): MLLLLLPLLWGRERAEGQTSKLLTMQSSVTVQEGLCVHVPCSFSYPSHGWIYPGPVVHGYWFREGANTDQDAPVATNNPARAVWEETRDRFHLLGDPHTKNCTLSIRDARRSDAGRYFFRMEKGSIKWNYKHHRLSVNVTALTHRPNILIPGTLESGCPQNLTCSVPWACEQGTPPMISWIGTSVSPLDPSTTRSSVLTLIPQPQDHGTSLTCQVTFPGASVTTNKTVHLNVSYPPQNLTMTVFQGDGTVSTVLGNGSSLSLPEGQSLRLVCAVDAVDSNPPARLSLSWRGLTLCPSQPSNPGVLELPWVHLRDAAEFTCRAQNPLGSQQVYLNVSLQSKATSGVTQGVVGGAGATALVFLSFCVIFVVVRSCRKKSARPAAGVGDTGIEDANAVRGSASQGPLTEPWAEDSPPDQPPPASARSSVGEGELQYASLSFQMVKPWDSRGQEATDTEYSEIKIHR
Chain of Chromo domain-containing protein 1 (Saccharomyces cerevisiae (strain ATCC 204508 / S288c) (Baker's yeast)) (P32657 whole entry, the tested form may be a part): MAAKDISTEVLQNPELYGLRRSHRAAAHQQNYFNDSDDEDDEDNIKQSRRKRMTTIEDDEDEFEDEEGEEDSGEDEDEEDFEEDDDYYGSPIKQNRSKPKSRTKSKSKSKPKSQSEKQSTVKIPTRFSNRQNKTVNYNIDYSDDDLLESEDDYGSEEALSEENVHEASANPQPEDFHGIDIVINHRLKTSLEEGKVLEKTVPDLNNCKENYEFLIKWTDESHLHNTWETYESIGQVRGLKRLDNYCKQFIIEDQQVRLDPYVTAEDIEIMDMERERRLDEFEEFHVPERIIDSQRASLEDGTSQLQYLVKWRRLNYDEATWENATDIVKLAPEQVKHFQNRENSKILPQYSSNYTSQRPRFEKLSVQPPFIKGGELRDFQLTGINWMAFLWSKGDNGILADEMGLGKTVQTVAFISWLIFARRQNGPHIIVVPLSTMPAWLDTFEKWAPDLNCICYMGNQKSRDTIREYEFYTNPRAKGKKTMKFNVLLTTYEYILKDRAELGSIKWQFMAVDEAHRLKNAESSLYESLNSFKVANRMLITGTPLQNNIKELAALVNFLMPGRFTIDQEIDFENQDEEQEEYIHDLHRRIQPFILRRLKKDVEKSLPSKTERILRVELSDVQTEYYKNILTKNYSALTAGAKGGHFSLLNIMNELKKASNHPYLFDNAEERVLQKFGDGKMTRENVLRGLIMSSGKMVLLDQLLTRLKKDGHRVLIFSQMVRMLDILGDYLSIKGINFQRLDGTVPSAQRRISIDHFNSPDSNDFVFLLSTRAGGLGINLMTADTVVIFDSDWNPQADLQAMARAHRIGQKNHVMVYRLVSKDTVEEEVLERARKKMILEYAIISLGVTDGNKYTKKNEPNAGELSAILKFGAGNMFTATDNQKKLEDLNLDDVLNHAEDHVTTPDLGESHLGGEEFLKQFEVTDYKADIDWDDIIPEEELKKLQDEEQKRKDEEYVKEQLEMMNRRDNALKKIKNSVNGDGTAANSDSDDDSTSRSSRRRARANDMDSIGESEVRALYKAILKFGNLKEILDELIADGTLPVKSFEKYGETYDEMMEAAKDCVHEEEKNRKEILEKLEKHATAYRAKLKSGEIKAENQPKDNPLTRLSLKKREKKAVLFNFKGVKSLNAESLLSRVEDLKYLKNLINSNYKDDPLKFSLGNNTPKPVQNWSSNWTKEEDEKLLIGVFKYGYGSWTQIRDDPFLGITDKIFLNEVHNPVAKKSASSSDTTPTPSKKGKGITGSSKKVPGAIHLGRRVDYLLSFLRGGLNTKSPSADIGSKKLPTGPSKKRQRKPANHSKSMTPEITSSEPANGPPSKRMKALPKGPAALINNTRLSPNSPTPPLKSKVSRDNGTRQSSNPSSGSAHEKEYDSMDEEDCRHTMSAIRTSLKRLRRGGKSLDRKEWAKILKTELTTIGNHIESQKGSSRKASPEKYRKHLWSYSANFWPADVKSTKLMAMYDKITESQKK
Chain of Protein translocase subunit SecA (Escherichia coli (strain K12)) (P10408 whole entry): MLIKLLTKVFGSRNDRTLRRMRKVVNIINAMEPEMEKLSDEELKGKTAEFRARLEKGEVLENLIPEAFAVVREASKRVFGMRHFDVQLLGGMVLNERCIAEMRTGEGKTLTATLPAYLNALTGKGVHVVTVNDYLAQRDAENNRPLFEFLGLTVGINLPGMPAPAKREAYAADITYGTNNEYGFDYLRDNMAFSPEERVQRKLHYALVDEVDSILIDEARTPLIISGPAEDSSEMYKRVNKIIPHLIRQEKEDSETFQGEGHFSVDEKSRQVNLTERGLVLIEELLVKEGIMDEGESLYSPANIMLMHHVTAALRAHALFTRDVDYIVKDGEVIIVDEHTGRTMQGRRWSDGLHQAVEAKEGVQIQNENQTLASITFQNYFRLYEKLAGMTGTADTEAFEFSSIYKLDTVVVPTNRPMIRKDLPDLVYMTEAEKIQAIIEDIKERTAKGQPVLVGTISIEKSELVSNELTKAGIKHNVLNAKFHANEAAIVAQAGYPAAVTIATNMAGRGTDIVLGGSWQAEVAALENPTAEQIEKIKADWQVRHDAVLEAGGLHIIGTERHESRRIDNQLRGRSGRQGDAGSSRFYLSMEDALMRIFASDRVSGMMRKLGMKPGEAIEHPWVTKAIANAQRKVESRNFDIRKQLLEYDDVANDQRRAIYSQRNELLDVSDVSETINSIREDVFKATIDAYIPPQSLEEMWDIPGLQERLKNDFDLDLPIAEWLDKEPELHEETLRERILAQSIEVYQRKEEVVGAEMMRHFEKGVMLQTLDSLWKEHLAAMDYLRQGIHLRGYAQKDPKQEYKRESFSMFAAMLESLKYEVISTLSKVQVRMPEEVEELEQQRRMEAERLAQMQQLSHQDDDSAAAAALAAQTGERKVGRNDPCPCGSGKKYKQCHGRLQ

For `Clc1cc(Cl)cc(CNCCc2ccccc2)c1`, the PXC50 in test [1] (BOTTOM -4.203249798, HILLSLOPE 1.160005452, MAX_EFFECT 61.75908222, TOP 67.85944211) is 3.6.

With `CC(C)CN1C[C@H]2C[C@H](C(=O)Nc3cccnc3)[C@@H](C1)O2`, the Percent Effect in test [2] is -0.904%; in [3], 0%; in test [4], -0.0153%; in test [5], 7.32%; in [6], -2.44%; in test [7], -7.33%. The Percent Effect in test [8] is 2.87%; in test [9], 15.9%; in test [10], -8.69%; in test [11], -15.6%; in test [12], 1.08%; in test [13] it was 15.4%. In addition, the Percent Effect in test [14] was 2.38%.

As for `COc1cccc(CC(C)NC(=O)NCc2ccn(C)c2)c1` (configuration not stated), the PXC50 in [1] (MAX_EFFECT 39.40455342), in test [1] (MAX_EFFECT 41.30434783) and in test [1] (MAX_EFFECT 46.2585034) was < 4 in each case.

The record behind these values is ChEMBL document CHEMBL3988442, “University of Dundee, Small-Polar-MMV Screening Library” (2021).
